Screening data: PubChem, National Center for Advancing Translational Sciences (NCATS)
RORg inh: blocks mouse ROR gamma transcriptional activity; P51450; Drosophila S2 Gal4-RORgamma UAS-luciferase reporter, 20 h; Potency, µM (doses to about 53.6 µM), for inactives: at the top dose activity change, negative = inhibition, hits mostly inhibitors; 310,000 tested, 5.4% active; also: nearly all actives have a fitted effect of over 60% in size
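ROR gamma transcriptional activity was tracked as Gal4-UAS luciferase output in stably transfected Drosophila Schneider cells, with compound added 1 hr before 700 uM copper sulfate induction and a 20 hr ambient-temperature incubation.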
DT40 TDP1 CPT: DT40-hTDP1 cell growth loss with CPT. chicken DT40 Tdp1-/-;hTDP1 cells + 20 nM CPT, ATP luminescence, 48 h. Potency, µM (series often up to 46.2 µM), inactives show at the highest dose activity change, negative = growth inhibition, actives largely listed as inhibitors. 420,000 tested, 12% active; also: nearly all actives have a fitted effect of over 55% in size
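Chicken DT40 Tdp1-/- cells stably complemented with human TDP1 were seeded at 400 cells/well in medium containing 20 nM camptothecin, exposed to pin-transferred compounds, and grown at 37 °C for at least 48 hr. Viability was read as ATP luminescence.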
Gal4-VP16 FLuc: inhibits Gal4-VP16 luciferase reporter, ROR gamma counter-screen. 310,000 tested, 3.5% active. AID 2546. Drosophila S2 Gal4-VP16 UAS-luciferase, luminescence, 20 h. Potency, µM (doses to about 53.6 µM), inactives show at the highest dose activity, negative = inhibition, usual class: inhibitors;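 also: Gal4-VP16 expression switched on by copper sulfate through the metallothionein promoter; nearly all actives have a fitted effect of over 50% in size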
DT40 TDP1 no CPT: qHTS for Inhibitors of human tyrosyl-DNA phosphodiesterase 1 (TDP1): qHTS in cells in absence of CPT | DT40 Tdp1-/- hTDP1 cells, no CPT, ATP luminescence, 48 h | Potency, µM (titrated, usually from 46.2 µM), inactives show top-dose activity change, negative = growth inhibition, actives largely listed as inhibitors | 420,000 tested, 15% active; also: nearly all actives have a fitted effect of over 55% in size
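Growth kinetics read by CellTiter-Glo luminescence after ≥48 hr at 37 °C. Cells: DT40 Tdp1-/- stably carrying human TDP1, 400 per well, compound exposure in the absence of CPT (DMSO vehicle).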
TDP1 inh: blocks human tyrosyl-DNA phosphodiesterase 1; Q9NUW8; recombinant TDP1, AlphaScreen DNA substrate cleavage; AID 485290; 350,000 tested, 0.28% active; Potency, µM (titrated, usually from 130 µM), for inactives: at the top dose activity change, negative = inhibition, hits mostly inhibitors; also: nearly all actives have a fitted effect of over 40% in size
Target sequence (Q9NUW8 whole entry, looked up): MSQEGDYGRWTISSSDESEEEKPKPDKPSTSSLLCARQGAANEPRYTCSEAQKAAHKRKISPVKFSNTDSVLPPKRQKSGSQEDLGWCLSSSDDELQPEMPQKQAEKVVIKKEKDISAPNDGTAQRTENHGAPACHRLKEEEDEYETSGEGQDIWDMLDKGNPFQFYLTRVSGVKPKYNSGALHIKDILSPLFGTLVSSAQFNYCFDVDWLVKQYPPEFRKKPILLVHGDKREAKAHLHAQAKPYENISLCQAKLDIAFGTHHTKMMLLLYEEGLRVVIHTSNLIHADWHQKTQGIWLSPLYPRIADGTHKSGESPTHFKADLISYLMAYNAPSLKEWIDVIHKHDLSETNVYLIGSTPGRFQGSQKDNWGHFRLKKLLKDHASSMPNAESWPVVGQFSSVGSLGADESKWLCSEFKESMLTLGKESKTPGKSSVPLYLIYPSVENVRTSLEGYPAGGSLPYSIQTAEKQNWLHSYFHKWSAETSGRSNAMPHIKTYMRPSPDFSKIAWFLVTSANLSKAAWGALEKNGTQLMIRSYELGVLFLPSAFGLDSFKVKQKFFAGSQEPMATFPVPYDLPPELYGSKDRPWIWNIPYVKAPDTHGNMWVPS
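E. coli-derived human Tdp1, 1 nM final. Cpd preinc 15 min RT; substrate 15 nM final, 5 min RT; AS bead mix 10 ug/ml final, 10 min RT. Signal loss = tyrosine-FITC cleavage. No-enzyme wells = max signal.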
The depositor's hits bear a star; ? = inconclusive; · = no result given; [ ] = another dose, or the depositor's remark. In the library only some 19% were active in any assay of this set; here they are far more common. Calls follow the shape of the dose curve; as a rule, active = well fitted curve in the direction sought with a large enough effect; inconclusive = small, poorly fitted or top-dose-only effect, or another doubt; inactive = no such curve, though single readings can be large; an effect the other way counts as inactive or inconclusive. % is scaled to controls: 0 for no effect and ±100 for the full control effect; potency is read from the fitted curve at half-maximal effect.

SMILES	RORg inh	DT40 TDP1 CPT	Gal4-VP16 FLuc	DT40 TDP1 no CPT	TDP1 inh
Nc1nc(-c2ccccc2)c(N=Nc2ccccc2Cl)s1	-4%	-16%	?	16µM*	10%
Cc1ccc(C(=O)c2ccccc2C(=O)OCC(=O)NCCc2ccc(Cl)cc2Cl)cc1	?	?	?	?	0%
COc1ccc(NC(=S)N2CCc3ccccc32)cc1OC	8.9µM*	?	?	-6%	7%
CCOc1ccccc1NC(=O)COc1coc(CN2CCc3ccccc3C2)cc1=O	·	?	·	13µM*	2%
CCOC(=O)C1=C(C)N=C2c3ccccc3C(=O)C2C1c1ccc(Cl)cc1 (stereo not given)	36%	?	1%	?	12%
CCOc1ccc(CN(C(=O)c2oc3cc(C)ccc3c2C)C2CCS(=O)(=O)C2)cc1 (stereo not given)	3%	?	4%	?	4%
CC(=O)O[C@]1(C(C)=O)CC[C@H]2[C@@H]3C=C(Cl)C4=CC(=O)CC[C@]4(C)[C@H]3CC[C@@]21C	-34%	?	-6%	21µM*	-3%
CCCCCCCCCCCCOS(=O)(=O)O	12%[10 µM]	4%	1%	-18%	0%
S=c1[nH]nc(-c2cc(-c3ccccc3)n[nH]2)n1/N=C/C=C/c1ccco1	?	-1%	-11%	?	1%
CCOc1ccc2nc(N3CCC(C(=O)N4CCN(C5CCCCC5)CC4)CC3)sc2c1	10%	8.2µM*	-21%	?	3%
CC1CC=CC2C1C(=O)N(Cc1ccccc1)C2c1ccc(-c2ccc(F)cc2)cc1F (stereo not given)	27%	·	-11%	·	-3%
COC(=O)[C@@]12CCCCN1[C@H](c1ccc(-c3ccccc3)cc1)[C@H]1C(=O)N(C)C(=O)[C@H]12	·	?	·	?	-1%
CC(=O)n1nc(-c2ccccc2)cc1-c1ccccc1	·	-16%	·	-26%	·
C=C(C)C(=O)Nc1ccc(OC(F)(F)C(F)F)c(NC(=O)C(=C)C)c1	?	0%	6%	3%	13µM*
COc1ccccc1NC(=O)Nc1nnc([C@@H]2C[C@H](O)[C@@H](CO)O2)s1	·	-10%	·	6%	·
COc1ccc(Cl)cc1-c1noc([C@@H]2O[C@H](CO)[C@H](O)[C@H](O)[C@H]2O)n1	·	?	·	-14%	·
CC1CCN(c2c([N+](=O)[O-])c(=O)oc3ccccc23)CC1	-4%	16µM*	3%	23µM*	3%
COc1ccc(N(Cc2ccccc2)C(=O)c2nc(S(C)(=O)=O)ncc2Cl)cc1	·	0.73µM*	·	0.46µM*	0%
Cc1nc(N2CCN(c3ccccn3)CC2)c2c(C)c(C(=O)N3CCN(c4ccc(F)cc4)CC3)sc2n1	3%	?	-20%	?	·
Cc1cc(Nc2ccc(Cl)cc2)n2cnnc2n1	·	2%	·	-21%	5%
COc1ccc(/C=N/NC(=O)CC#N)cc1Oc1nc(Cl)ncc1F	24%	1%	-6%	?	·
C=CCn1c(C(CC)CC)nc2ccccc21	6.3µM*	10%	-14%	-24%	-3%
Cn1cc(C(=O)N2CCN(c3ccccc3)CC2)c(=O)c2cc(S(=O)(=O)N3CCOCC3)ccc21	1%	12%	-1%	26%	2%
O=C(/C=C/c1ccc(S(=O)(=O)N2CCOCC2)cc1)NCCc1ccc(C(F)(F)F)cc1	·	?	·	?	0%
CSc1nc(C(=O)N2CCCC(N3CCN(c4ccccc4C)CC3)C2)cs1 (stereo not given)	36%	21µM*	-16%	18µM*	7%
SMILES	RORg inh	DT40 TDP1 CPT	Gal4-VP16 FLuc	DT40 TDP1 no CPT	TDP1 inh
Cc1nn(-c2ccccc2)c2c1C1(C(=O)N(C)c3ccccc31)C(C#N)=C(N)O2 (stereo not given)	11µM*	16µM*	?	?	9%
Cc1csc(NC(C)c2nc3cc(C(F)(F)F)ccc3n2CCOCCO)n1 (stereo not given)	·	?	·	-23%	·
Cc1cccc(S(=O)(=O)NC(=O)C2(C)CCN2C(=O)CCc2ccccc2)c1 (stereo not given)	·	0%	·	1%	·
Cc1noc(C)c1CSc1nnc2scc(-c3ccccc3)n12	-29%	13%	18%	3%	0%
O=C(NCC1Cc2cc(F)cc(-c3cnccn3)c2O1)c1cccc(-c2ccccc2F)c1 (stereo not given)	·	12µM*	·	23µM*	·
CNC(C)C(=O)NC(C(=O)N1CCCC1C(=O)Nc1ccc2[nH]ccc2c1)C(C)C (stereo not given)	·	3%	·	-13%	·
CCc1ccc(NC(=O)CCn2nc(C)c(S(=O)(=O)N3CCCCC3)c2C)cc1	-2%	23µM*	-1%	18µM*	3%
O=C(CN(Cc1ccco1)C(=O)c1ccc(Cl)cc1)Nc1ccc(Cl)c(Cl)c1	?	-7%	-8%	?	-4%
O=C(NCc1ccco1)c1cc(S(=O)(=O)N2CCCc3ccccc32)ccc1Cl	9%	15µM*	0%	13µM*	7%
CCCCNc1cc(=O)n(C)c(=O)n1C	-1%	-4%	-5%	-3%	-10%
CCn1c(SCC(=O)c2ccc([N+](=O)[O-])cc2)nnc1-c1ccc(Cl)cc1	·	·	·	·	1%
CC1Cc2nc(SCC(=O)c3ccccc3)n(Cc3ccccc3)c(=O)c2S1 (stereo not given)	56%	10µM*	-18%	10µM*	8%
CCn1c(/N=C/c2ccccc2NS(=O)(=O)c2ccc(C)cc2)nc2ccccc21	5%	29µM*	-28%	?	0%
